The values below come from PubChem BioAssay AID2315 (National Center for Advancing Translational Sciences (NCATS), 2010).

In all, about 290,000 compounds went through this assay and about 27,000 (9.3%) were called active. The list comes from a sample in which actives are over-represented; it also holds similar structures and randomly drawn compounds. Values without a mark were called inactive. Cut-off read from the data, not from the text of the source: active = inhibition mostly above about 28% (no sharp cut-off); inactive = mostly below about 43%.

This assay can be described thus: A qHTS for Small Molecule Inhibitors of Shiga Toxin. Note: 0% is about no effect. To be noted: Vero cells, Shiga toxin protein synthesis inhibition reporter; at 38.7 µM, active compounds read high. In general terms: Quantitative high-throughput screening tests each substance at several concentrations.
Broadly, the inhibition is the relative decrease from the control value, in per cent. On to `Cc1ccc(C)c(N2CCN(C(=O)CCCn3c(=O)c4cccn4c4cccnc43)CC2)c1`, for which the inhibition is -8.84%.

In the case of `Cc1ccc(S(=O)(=O)Oc2ccc(/C=N/NC(=O)c3ccncc3)cc2)cc1`, the inhibition is 9.5%.

Consider `COc1ccc(C2=Nn3c(nnc3-c3ccccc3O)SC2)cc1`, for which the inhibition was 42.8% (active).

Take `COc1ccccc1N(C)C(=O)c1cc(S(=O)(=O)N2CCc3ccccc32)cn1C`: the inhibition was 8.5%.

For the compound `Cc1ccc(-c2nc(CSCC(=O)NC3CCN(Cc4ccccc4)CC3)c(C)o2)cc1`, the inhibition is 1.51%.

`COc1cccc(CN2CCN(Cc3ccc4cccc(F)c4n3)CC2CCO)c1` (centres undefined): the inhibition is 12.8%.

`Cc1ccc(S(=O)(=O)N2CCC3(CC2)OCCO3)c(C)c1`: the inhibition was 19.9%.

`Cn1c(CNc2nc(-c3ccccc3)cs2)nnc1SCC(=O)c1ccccc1`: the inhibition was -0.789%.

As to `O=C(CCN1C(=O)c2ccccc2C1=O)NCCCn1ccnc1`, the inhibition is -4.06%.

For `Cc1nonc1NC(=O)CSc1nc2ccccc2cc1C#N`, the inhibition is 41.1%.

Regarding `CCOC(=O)N1CCN(C(=O)COCc2cc(-c3ccc4c(c3)OCO4)on2)CC1`, the inhibition was -7.65%.

As to `CC(=O)Nc1ccc(S(=O)(=O)NNC(=O)CCc2ccccc2)cc1`, the inhibition is -3.14%.

As to `NC(=O)C(Cc1ccccc1)NC(=O)C12CC3CC(CC(C3)C1)C2` (centres undefined), the inhibition was -10.9%.

Consider `CC(=O)Oc1cccc(N2C(=O)C3CC=C(Cl)CC3C2=O)c1` (centres undefined), for which the inhibition was -2.36%.

As for `O=C(CC1CCCCC1)NCc1ccccc1`, the inhibition is 107% (active).

With `CCc1cc(C(N)=O)c(NC(=O)c2ccc(OC)cc2)s1`, the inhibition was 33.1% (active).

As for `COc1ccc(NC(=O)C2CCCN(S(=O)(=O)c3cccc4cccnc34)C2)cc1` (centres undefined), the inhibition was -1.64%.

On to `COc1ccc(CC(=O)N/N=C(\C)c2ccccn2)cc1`, for which the inhibition is -0.965%.

`COc1ccccc1C(=O)N(C1=NC(C)CS1)c1ccc(Cl)cc1` (centres undefined): the inhibition is -5.01%.

`O=C(NCc1ccc2c(c1)OCO2)c1ccc(Cl)s1`: the inhibition is 50.7%.

For the compound `CC(=O)c1cccc(S(=O)(=O)N2CCC(n3nnc4cc(F)ccc43)CC2)c1`, the inhibition was 7.77%.

`O=C(NCc1ccc(F)cc1)C1CCN(C(=O)Nc2ccc(F)cc2)CC1`: the inhibition is -9.53%.

In the case of `CCC(C(=O)Nc1ccc2c(c1)OCCO2)c1ccccc1` (centres undefined), the inhibition was 34.4%.

As for `Cc1ccc(S(=O)(=O)N(CCCN(C)C)Cc2ccc3c(c2)OCO3)cc1`, the inhibition was 9.86%.

Turning to `O=C(N/N=C/c1ccc2c(c1)OCO2)C(=O)N1CCCC1`, the inhibition was 76.5% (active).

`COC(=O)c1cccc(N2C(=O)C3C4C=CC(CC4)C3C2=O)c1` (centres undefined): the inhibition was 0.962%.

Consider `COc1ccccc1CNS(=O)(=O)c1ccc(C)cc1`, for which the inhibition is 11.5%.

As for `CN(CCC1CCOCC1)C(=O)CC1C(=O)NCCN1Cc1cccc(F)c1` (centres undefined), the inhibition was -4.33%.

Turning to `Cc1cc(C)nc(N/N=C/c2ccncc2)n1`, the inhibition is -5.35%.

As to `COC(=O)c1sccc1NC(=O)c1csc2c1CCCC2`, the inhibition is 92.6%.

Consider `Cc1c(NC(=O)c2cccnc2)c(=O)n(-c2ccccc2)n1C`, for which the inhibition is 12.2%.

With `COc1ccc(/C=N/NC(=O)c2ccncc2)cc1CN1CCCc2ccccc21`, the inhibition is -1.95%.

Consider `O=C(Cn1c(-c2cncs2)nc2ccccc21)NC1CCCC1`, for which the inhibition was -2.75%.

On to `COc1ccc(CCNC(=S)N2CCN(S(=O)(=O)c3ccc(Cl)cc3)CC2)cc1`, for which the inhibition was -14.7%.

Regarding `Cn1cc(Cl)c(C(=O)NNC(=S)Nc2cccc(Cl)c2)n1`, the inhibition is 49.5% (active).

As to `CCc1ccc(N(C(=O)c2csnn2)C(C(=O)NC2CCCCC2)c2cccnc2)cc1` (centres undefined), the inhibition was 2.03%.

Regarding `Cc1cc(C)c(SCCc2ccncc2)c(C)c1`, the inhibition is -4.14%.

With `CC1Cc2cc(/C(O)=C3\C(=O)C(=O)N(Cc4cccnc4)C3c3ccccc3F)ccc2O1` (centres undefined), the inhibition was -7.46%.

As for `CN1CCN(CC(=O)Nc2cccc([N+](=O)[O-])c2)CC1`, the inhibition is -12.8%.

`Cc1c(C(=O)NC2CCCCC2)oc2ccccc12`: the inhibition was 60.6%.

As for `CSCc1nnc(NC(=O)c2ccc(S(=O)(=O)N3CCCCC3C)cc2)o1` (centres undefined), the inhibition is -11%.

Consider `FC(F)Oc1ccc(NC(=S)NCc2ccco2)cc1Cl`, for which the inhibition is 9.56%.

As to `COC(=O)CSc1nc2ccccc2c(=O)n1Cc1ccccc1`, the inhibition is -8.77%.

As for `CN(c1ccccc1)c1ccc(/C=c2\s/c(=C(/C#N)C(=O)C(C)(C)C)n(Cc3ccco3)c2=O)cc1`, the inhibition is -15.7%.

For `O=C(Nc1cccnc1)c1ccc2c(c1)OCO2`, the inhibition was 33% (active).

`O=C(CC1SC(=Nc2ccccc2)N(Cc2ccccn2)C1=O)Nc1cccc(Cl)c1` (centres undefined): the inhibition is 44.2% (active).

Regarding `CCOC(=O)N1CCN(S(=O)(=O)c2ccc(OC)cc2)CC1`, the inhibition is -26%.

As to `CCN(CC)c1ccc(/C=N/NC(=O)CNC(=O)c2cccs2)cc1`, the inhibition is 42.1% (active).

Consider `COc1ccc(C(=O)NC(=S)NNC(=O)CCc2ccccc2)cc1`, for which the inhibition was 18.3%.

Regarding `COc1ccc(C(=S)Nc2ccccc2)cc1`, the inhibition is 62.5% (active).

`Cc1ccc(-c2csc(NC(=O)c3cnccn3)n2)cc1C`: the inhibition is 8.33%.

`CC(C)c1ccc(NC2CCCN(C(=O)c3ccncc3)C2)cc1` (centres undefined): the inhibition was -8.11%.

Take `CCOC(=O)N1CCN(C(=O)c2ccc3c(=O)n(CCc4ccc(OC)c(OC)c4)c(=O)[nH]c3c2)CC1`: the inhibition was -3.86%.

With `CCOC(=O)N1CCN(C(=O)c2cn(C)c3ccc(S(=O)(=O)N(CC)CC)cc3c2=O)CC1`, the inhibition is 2.57%.

As to `O=C(OCC#CCSc1nnc(-c2ccncc2)o1)c1sc2ccccc2c1Cl`, the inhibition is -13.4%.

As to `CC[C@@H](C)[C@H](NC(=O)CCc1c(C)c2cc3c4c(oc3c(C)c2oc1=O)CCCC4)C(=O)O`, the inhibition was 22.3%.

Turning to `CC(=O)N1CCOc2ccc(S(=O)(=O)N3CCC(C(=O)Nc4ccccc4F)CC3)cc21`, the inhibition is -3.81%.

Regarding `CCCc1nnc(NC(=O)c2cc(OC)cc(OC)c2)s1`, the inhibition is 34.6%.

Take `CCCN(CCC)C(=S)Nc1cc(C(=O)OC)ccc1C(=O)OC`: the inhibition was -14.3%.

In the case of `CC(C)Nc1nnc(SCC(=O)/C=C2\N(C)c3ccccc3C2(C)C)s1`, the inhibition was 13.3%.

As to `O=CN1CCN(C(=O)c2ccc3c(c2)OCO3)CC1`, the inhibition was 2.8%.

As to `CCc1ccccc1NC(=O)c1ccc2c(c1)CCN2S(C)(=O)=O`, the inhibition is 21.4%.

For `COc1ccc(/C=C/C(=O)Nc2ccc(C)cc2)cc1S(=O)(=O)N1CCOCC1`, the inhibition is 20.7%.

Regarding `CC(c1ccco1)N(C(=O)Nc1ccccc1)C1CCCCC1` (centres undefined), the inhibition was 71.5%.

Take `Cc1nn(C)c(C)c1C(C)NC(=O)c1ccc(OC2CCN(Cc3ccccn3)CC2)cc1` (centres undefined): the inhibition was 8.35%.

In the case of `Brc1ccccc1C1N=C(c2ccccc2)NO1` (centres undefined), the inhibition is 85.7% (active).

In the case of `O=C(Nc1ccon1)c1cccc(Cl)c1`, the inhibition was 5.52%.

On to `COc1cc(/C=N/NC(=O)CNC(=O)c2ccncc2)ccc1OC(C)=O`, for which the inhibition was -3.89%.

With `C=CCN(C(=O)Nc1ccc2c(c1)nc(C)n2C)c1ccccc1`, the inhibition is 46.7% (active).

Regarding `COCCCNC(=S)NC(=O)c1ccccc1`, the inhibition was 50.8% (active).

For the compound `O=C(CSc1nc2ccccc2c(=O)[nH]1)Nc1nc(-c2ccc(Br)cc2)cs1`, the inhibition was -26.5%.

As to `O=C(CSc1nc2ccccc2o1)N1c2ccccc2Sc2ccc(Cl)cc21`, the inhibition is -8.96%.

Regarding `Cc1nc2cc(NCc3cccs3)ccc2n1C`, the inhibition was 47.7% (active).

As to `C1=C(CCNc2ncnc3c2cnn3-c2ccccc2)CCCC1`, the inhibition was 190% (active).

Take `Cc1cc(C(=O)N/N=C/c2ccc(O)c([N+](=O)[O-])c2)c(C)n1-c1ccc(F)cc1`: the inhibition was 0% (active).

As to `CCCC(=O)N1CCC(CCC(=O)NC2CC2)CC1`, the inhibition was 14.8%.

For the compound `Cc1c(CCC(=O)O)c(=O)oc2cc3occ(-c4ccccc4)c3cc12`, the inhibition is -11.6%.

On to `CC(CCc1ccccc1)NC(=O)c1cnc(Cl)c(Cl)c1` (centres undefined), for which the inhibition was 3.47%.

Turning to `FC(F)(F)c1cccc(N/N=C/c2ccccc2)c1`, the inhibition was 33.8%.

On to `O=C(CN1CCN(c2ccc(Cl)cc2)CC1)N1CCCC1`, for which the inhibition is -2.98%.

Turning to `Cc1cccnc1CC(C)NC(=O)c1cc(COc2cncc(Cl)c2)on1` (centres undefined), the inhibition is 47.9% (active).

As to `O=C(Nc1ccccc1)Nc1nc2ccccc2s1`, the inhibition is 106% (active).

Consider `CCOc1ccc(CCNC(=O)CCc2nnc3ccc(N4CCCC4)nn23)cc1OCC`, for which the inhibition is -2.23%.

As for `Cc1[nH]c2ccccc2c1/C=N/NC(=O)CNC(=O)c1ccc2c(c1)OCO2`, the inhibition is -14.9%.

On to `CC(C)CCN(C(=O)c1csnn1)C(C(=O)NC1CCCC1)c1ccccc1` (centres undefined), for which the inhibition is -3.8%.

Regarding `NC1=NN(c2cccc(C(=O)O)c2)C(=O)C1`, the inhibition was 143% (active).

`CCOC(=O)c1c(-c2ccccc2)oc2ccc(OCC(N)=O)cc12`: the inhibition is -3.18%.

With `COC(=O)CSc1nccc(-c2cccs2)n1`, the inhibition was 46.2%.

As for `CCCc1cc(=O)[nH]c(SCC(=O)N2C(C)CCCC2C)n1` (centres undefined), the inhibition is 1.9%.

On to `CC(C)C(=O)Nc1cccc(C(=O)Nc2ccc3c(c2)OCO3)c1`, for which the inhibition is 143% (active).

With `COc1ccccc1C(=O)Nc1cccc(C(=O)N2CCOCC2)c1`, the inhibition was -11.1%.

As to `N#C/C(=C(/O)COC(=O)COc1ccc(Cl)cc1)c1nc2ccccc2[nH]1`, the inhibition was -6.24%.

As for `O=C(O)CN1CCN(C(c2ccccc2)c2ccccc2)CC1`, the inhibition is -10.2%.

On to `O=C(NCCCN1CCCC1=O)C(=O)NCC1OCCN1S(=O)(=O)c1ccc(Br)cc1` (centres undefined), for which the inhibition was 22.9%.

Take `COc1ccc(N2CCN(C3CCCCC3NS(=O)(=O)c3ccccc3)CC2)cc1` (centres undefined): the inhibition is -5.29%.

In the case of `O=C(Nc1cccc(NC(=O)c2cccc(F)c2)c1)c1ccccc1`, the inhibition was 21.2%.

Turning to `CCC(C)N(C)C1CCN(C(=S)Nc2ccc(OC)cc2)CC1` (centres undefined), the inhibition was -9.08%.

Regarding `O=C(NCCc1c[nH]c2ccccc12)c1cccc(Br)c1`, the inhibition was 22.8%.

For `COc1cccc(/C=C2\Sc3ccc(C(=O)NCC4CCCO4)cc3N(C)C2=O)c1` (centres undefined), the inhibition was 11.4%.
